# Measured values reported in ChEMBL document CHEMBL3988442, “University of Dundee, Small-Polar-MMV Screening Library” (2021).
# Screen size: about 48,000 compounds; about 13,000 (27%) showed an effect of 50% or more. Some of the results follow.
# Test system: Wolbachia pipientis
# Assay: Anti-Wolbachia Cell-Based Screen
# Type: functional
# Design: scale not given: in the data most compounds retested in dose-response had high values
# Conditions: 5 µM
row,SMILES,Percent Effect
1,O=C(O)C(F)(F)F.O=C(c1ccco1)N1CCCC2(CCN(c3nncs3)C2)C1 (stereo unspecified),102.9%
2,CCn1cc(S(=O)(=O)N2CCCC3(CC=CNC3=O)C2)c(C)n1 (stereo unspecified),118.1%
3,Cc1nc(N2CCCC2)nc2c1CCN(Cc1ccsc1)CC2.O=C(O)C(F)(F)F,4.858%
4,c1cncc(-c2ccnn2CN2CCC3(CC2)OCCO3)c1,-11.32%
5,COc1ccc(-c2nccc(C3CCCN3C)n2)cc1 (stereo unspecified),122.9%
6,O=c1cc(-c2cccnc2)nc(-c2ccc(CN3CC[C@@H](O)C3)cc2)[nH]1,3.03%
7,Cc1ccc(CN2CCOC3(CCN(CC4CCOC4)CC3)C2)cc1.O=C(O)C(F)(F)F.O=C(O)C(F)(F)F (stereo unspecified),104.9%
8,CC(=O)N1CCCCC1c1nc2c(c(NC3CCCC3)n1)CN(C)CC2 (stereo unspecified),71.52%
9,CC(C)Cc1cc(C(=O)N2CC(OCc3ccccc3F)C2)n(C)n1,4.315%
10,CCCSc1ncccc1C(=O)NCc1ccc(S(N)(=O)=O)cc1,120.7%
11,CN(CCCc1cnn(C)c1)C(=O)C1CCN(C(=O)C2CCC2)CC1,14.43%
12,O=C(NCc1cccnc1)N1CCc2ncnc(C3CC3)c2CC1.O=C(O)C(F)(F)F,-6.522%
13,CCOCC(=O)N1C[C@@H](O)[C@H](N(C)Cc2ccc(OC)cc2)C1,-9.013%
14,CCN(CC1CCCO1)C(=O)Nc1cc(C)ccc1S(C)(=O)=O (stereo unspecified),111.7%
15,Cc1nc(CN(C)C2CCN(Cc3cccc4c3OCCO4)C2)no1 (stereo unspecified),98.62%
16,COc1cc(CN(C(=O)Nc2cccnc2OC)C2CC2)ccc1O,-7.175%
17,COc1ccccc1C1CNC(=O)c2nc(-c3cn(C)nc3C)[nH]c2C1 (stereo unspecified),-4.665%
18,CC(C)C(=O)N1CCC(NC2CCSCC2)C1 (stereo unspecified),-5.859%
19,NC(=O)CCN(CC(=O)NCc1cccs1)c1ccc(F)cc1,110%
20,CC(C)n1[nH]c(=O)c2c1NC(=O)CC2c1cccnc1 (stereo unspecified),10.81%
21,CCc1ccc(C2COCCN2C(=O)Nc2cccc(C(C)=O)c2)o1 (stereo unspecified),-4.107%
22,O=C(CCn1ccc(=O)[nH]c1=O)N1CCC(Oc2ncccc2Cl)CC1,8.092%

row,SMILES,Percent Effect
1,CCC(=O)N1CCCC(c2nc(N(C)C)ncc2-c2ccc(F)cc2)C1 (stereo unspecified),103.1%
2,COc1ccc(C(NC(=O)c2cccc[n+]2[O-])C2CC2)cc1 (stereo unspecified),3.052%
3,CCC(=O)c1ccc(OCC(=O)NC(C)c2nnn[nH]2)cc1 (stereo unspecified),-5.336%
4,CN(Cc1nc(N)c2ccccc2n1)CC1CCCN1c1cccnn1 (stereo unspecified),-0.6342%
5,CN(CC(=O)NC(C)(C#N)C1CC1)Cc1nc2ccccc2n1C (stereo unspecified),-1.45%
6,Cc1ccc(C(=O)NS(=O)(=O)c2ccccc2C)c(=O)[nH]1,-8.925%
7,CCC(CNC(=O)c1nc(=O)[nH][nH]1)Oc1cccc(C(F)(F)F)c1 (stereo unspecified),-1.128%
8,CNS(=O)(=O)c1ccc(CNC(=O)c2cc(C)no2)cc1,3.551%
9,CC(=O)N(C)C1CCN(C(=O)c2cccc3c2ccn3C)CC1,129.7%
10,CC(C)(C)NC(=O)CN1CCCN(Cc2ccc(C#N)cc2)CC1,13.98%
11,Cc1ncc(C(=O)N2CC[C@@]3(O)CCN(C4CCCCC4)C[C@H]3C2)cn1,8.568%
12,COCCN(C)C(=O)Cn1cccc(OC)c1=O,-3.023%
13,COC(=O)CC(NC(=O)c1cccc(N2CCCC2=O)c1)C(=O)OC (stereo unspecified),-7.194%
14,Cn1cnnc1C1CCCN(C(=O)c2ccccn2)C1 (stereo unspecified),140.5%
15,COCCCn1ccnc1-c1cnc(OC)nc1,-18.72%
16,CCNC(=O)[C@@H]1CCCN1C1(C(=O)NC)CCC1.Cl,0.1969%
17,N#Cc1cccc(CNCCNC(=O)Cc2cccc(F)c2)c1,98.51%
18,CCc1noc(CN(C)CCC(=O)Nc2ccccc2C#N)n1,9.134%
19,O=C(c1cccc(CNS(=O)(=O)c2ccc(F)cc2)c1)N1CCCC1,130.7%
20,CS(=O)(=O)N1CCCn2nc(CNc3cc(C#N)ccn3)cc2C1,9.255%
21,CCSc1ncc(-c2cc(C3CCC3)nc(N)c2C#N)cn1,87.05%
22,Cc1csc(N2CCCN(C(=O)CCN3CCCC3=O)CC2)n1,4.733%

row,SMILES,Percent Effect
1,CCc1nc2ccccc2c(=O)n1CC1(O)CCN(S(C)(=O)=O)CC1.Cl,-5.087%
2,CN(C)C[C@@H]1CN(C(=O)Cc2ccccc2)C[C@@H]1CO,-32.78%
3,Cc1cccc(-c2nc(CN3CCOCS3(=O)=O)c(C)o2)c1,4.701%
4,Cn1nccc1-c1nc2c(cc1C(=O)O)CCN(CC1CC1)CC2,-6.641%
5,Cc1cc(C)c(C#N)c(N2CCC(Cc3ccccc3)CC2)n1,-43.81%
6,COc1ccccc1Oc1ncccc1CNC(=O)C(O)C(F)(F)F (stereo unspecified),-1.797%
7,CCOc1ncccc1C(=O)N1CC=C(c2ccc(O)cc2)CC1,32.78%
8,CS(=O)(=O)NCc1noc2c1CN(C(=O)C1CCC1)CC2,102.9%
9,N#CCCn1cnc2c(F)cc(Br)cc2c1=O,102.6%
10,COc1cc(C)ccc1S(=O)(=O)N1CC[C@](C)(O)[C@H](C)C1,-18.99%
11,Cn1ncc2c(=O)[nH]c(CN3CCCC3c3cccs3)nc21 (stereo unspecified),-2.053%
12,CCCC1C=CCN1C(=O)c1cc(COc2ccc3c(c2)OCO3)[nH]n1 (stereo unspecified),106.8%
13,CN1CCCN(S(=O)(=O)c2cn(C)cn2)c2cc(F)ccc21,-12.29%
14,Cc1nc(CNC(=O)c2oc3ccccc3c2CN(C)C)oc1C,12.17%
15,O=C(NCCn1ccnc1-c1cc2n(n1)CCNC2)c1ccc(F)cc1,10.43%
16,N#Cc1ccc(N2CCC3(CC2)CC(N2CCOCC2)CO3)cc1.O=C(O)C(F)(F)F (stereo unspecified),99.84%
17,Cc1cnn(-c2ccc(S(N)(=O)=O)cc2F)c1,-6.422%
18,Cc1ccsc1-c1nc(CN(C)Cc2noc(C(C)C)n2)c(C)o1,10.67%
19,Cn1cc(C(=O)NC2CCN(Cc3ccn(C)c(=O)c3)CC2)cn1,-2.603%
20,Cc1cc2cccc(C(=O)N3CCOC4(CNCCOC4)C3)c2o1 (stereo unspecified),-17.55%
21,CNCc1nc(-c2ccc3c(c2)OCO3)c[nH]1.Cl.Cl,-0.9226%
22,CC(=O)N1CCOCC(Cc2ccc3c(ccn3C)c2)C1 (stereo unspecified),138.8%

row,SMILES,Percent Effect
1,O=C(NC1CC1)[C@@H]1C[C@@H]2CCN(Cc3ccoc3)C[C@@H]2O1.O=C(O)C(F)(F)F,102.1%
2,COc1ccc(CN(C)C(=O)NC(C)c2nncn2C)cc1F (stereo unspecified),-30.44%
3,CCOCC(O)c1nc2c([nH]1)CC(C)(C)CNC2=O (stereo unspecified),90.67%
4,Cc1ccc(CN2CCOCC3(CCN(Cc4cccs4)C3)C2)o1.O=C(O)C(F)(F)F.O=C(O)C(F)(F)F (stereo unspecified),110.5%
5,Cc1cn[nH]c1C1CCCCN1C(=O)CCN1CCCCCC1 (stereo unspecified),-3.23%
6,CNC(=O)[C@@H](c1ccccc1OC)N1CCC[C@H]1C(=O)NC(C)(C)C.Cl,1.665%
7,O=C1CN(S(=O)(=O)c2ccc(F)cc2)CC(O)CN1CC1CC1 (stereo unspecified),106.3%
8,Cc1cccnc1CN1CCN(C(=O)CCn2ccccc2=O)CC1,-35.18%
9,CC(C)N1CCOCC2(CN(Cc3ccco3)CCO2)C1 (stereo unspecified),-3.394%
10,CC(=O)N1CC(C)CN(C(=O)c2cccnc2C)c2ccccc21 (stereo unspecified),91.16%
11,O=C(CN1CCS(=O)(=O)CC1)NC1CCOc2ccccc21 (stereo unspecified),5.265%
12,O=C(c1ccco1)N1CCOCC2(C1)CN(c1ccccc1)C(=O)CO2 (stereo unspecified),-13.67%
13,CCOCC1CN(C(=O)c2ccncc2)Cc2nn(C)cc21.O=C(O)C(F)(F)F (stereo unspecified),-7.804%
14,CC(C)c1nnc2n1CCN(CC(=O)N1CCc3ccccc3C1)C2,2.244%
15,Cc1ccc(C(=O)NC2CCCN(c3ncccn3)C2)cn1 (stereo unspecified),6.467%
16,Cc1nccn1-c1ccc(N2CCC(N[C@H](C)C(C)C)CC2)cc1,17.33%
17,CC(C)C1SCC(=O)Nc2c1cnn2-c1ccc(Cl)cc1F (stereo unspecified),70.31%
18,CCn1cnnc1CNC(=O)NC(C)C(C)C (stereo unspecified),-4.455%
19,COc1ccc(CN2C[C@@H]3COC[C@H](N4CCN(C)CC4)[C@@H]3C2)cc1.O=C(O)C(F)(F)F.O=C(O)C(F)(F)F.O=C(O)C(F)(F)F,-28.1%
20,CCn1nc(C)c(C(C)Nc2cc(C3CCNCC3)nc(C)n2)c1C (stereo unspecified),97.89%
21,O=C(C1CCCN1Cc1nc(-c2ccco2)no1)N1CCSCC1 (stereo unspecified),97.23%
22,Cc1nc([C@@H]2C[C@@H]3CCN(Cc4cnn(C)c4)C[C@H]3O2)sc1C,-0.8686%

row,SMILES,Percent Effect
1,O=C(c1cccnc1O)N(Cc1ccsc1)CC1CCCO1 (stereo unspecified),-13.31%
2,CNC(=O)COc1nc(C(C)(C)C)no1,-5.111%
3,Cc1ccc(C(=O)N2C[C@@H]3CN(S(C)(=O)=O)CCO[C@@H]3C2)o1,-11.28%
4,CCn1c(CN(C)C)nnc1C1CCN(c2ccnc(C)c2)CC1,-12.28%
5,COc1ccc(NC(=O)NC(C)Cn2cccn2)cn1 (stereo unspecified),-4.158%
6,Cc1cn(CCn2ccnc2-c2sccc2C)nn1,-12.56%
7,CC(=O)NC1CCCN(C(=O)NCc2ccc(-c3ccn[nH]3)cc2)C1 (stereo unspecified),11.01%
8,CCS(=O)(=O)N1CCc2c(COCc3ccncc3)cncc2C1,118.3%
9,CN1CCOC(CNCc2coc(-c3cccc(Cl)c3)n2)C1 (stereo unspecified),93.12%
10,O=c1cc(-c2ccccc2)nc2n1CCCCC2,110.3%
11,COCCCC1(CO)CCCN(C(=O)c2cnc(C3CC3)nc2)C1 (stereo unspecified),-3.858%
12,c1cc(-c2ccc3c(c2)CCC32CCNCC2)ccn1,-7.075%
13,CCN(Cc1ccoc1)C(=O)Nc1ccccc1CN1CCOCC1,2.801%
14,O=C(c1ccc(C2CCCN2)s1)N1CC=CC1 (stereo unspecified),0.32%
15,Cc1cccc(CNC(=O)C2CCC(=O)N(Cc3ccccc3F)C2)n1 (stereo unspecified),-24.63%
16,O=C(NCC(O)c1ccc(F)cc1F)c1cccnc1O (stereo unspecified),-11.89%
17,CCS(=O)(=O)N1CCC2(CC1)CC[C@@]1(C(=O)N(C)C)CN(C(C)=O)C[C@@H]21,-13.65%
18,Cc1cc(C[C@@H]2COC[C@@H]2NC(=O)Cn2c(=O)oc3ccccc32)on1,-2.365%
